PGC1a acetyl inh: lowers PGC1a acetylation signal in U2OS cells | AlphaScreen anti-acetyl-lysine; with virally co-expressed GCN5 acetyltransferase | AID 651687 | inhibition, % at 15.6 µM | 350,000 compounds, 0.17% hits;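 active = every replicate shows inhibition of at least 40%; inconclusive = mean inhibition at least 40% but some replicate below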;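 also: 0% = neutral control wells and 100% = positive control wells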
PvdQ acylase: P. aeruginosa PvdQ acylase inhibition; purified PvdQ acylase, fluorescence plate reader; 340,000 compounds, 0.063% hits; inhibition, % at 10 µM; in the data active = inhibition above about 30%, passing the limit was not always enough; inconclusive = no clear call, values can overlap the other calls;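 also: 0% = vehicle neutral wells and 100% = reference inhibitor wells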
C2C12 statin: suppressors of simvastatin-induced myotoxicity in C2C12 myotubes | ATP luminescence, 48 h; scaled: DMSO 0, geranylgeraniol control 100 | rescue of ATP level, % at 7.49 µM | 330,000 compounds, 0.78% hits;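 active = mean ATP rescue above about 67%, or every replicate alone reaching that limit, limit read from the data, passing the limit was not always enough; inconclusive = no clear call, values can overlap the other calls; inactive = mean under the limit and some replicate under it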;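 also: myotubes were challenged with 10 µM simvastatin during compound exposure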
miR-122 sensor: inhibitors of miR-122 in Huh7 cells; 340,000 compounds, 0.3% hits; activation (reporter increase), % at 12.5 µM; AID 602342; Huh7 miR-122 Renilla luciferase sensor, 48 h; neutral wells = 0, positive control = 100;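 active = mean replicate activation score at least 90 and every replicate individually at or above 90; inconclusive = only one of the two criteria met; inactive = neither criterion met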;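 also: higher luciferase means less miR-122 activity so hits act as miR-122 inhibitors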
DENV2 CPE: DENV2-induced cell death inhibition; DENV2-infected cells, cytopathic effect rescue, plate reader; CPE inhibition, % at 9.99 µM; 350,000 compounds, 1.7% hits; AID 651640; in the data active = CPE inhibition above about 20%, passing the limit was not always enough; inconclusive = no clear call, values can overlap the other calls; tested in BHK-21 cells;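 also: 0% = median of neutral control wells and 100% = median of positive control wells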
* marks the source's active call; other numbers are inactive results; ? = inconclusive; . = no result given; [ ] = dose if it differs, or a comment. Hits are enriched below; roughly 2.2% of the tested compounds scored in any of these assays.

SMILES | PGC1a acetyl inh | PvdQ acylase | C2C12 statin | miR-122 sensor | DENV2 CPE
COCCN1C(=O)CN(S(C)(=O)=O)CC1(C)C(=O)Nc1ccc2c(c1)OCCO2 (stereo not given) | . | . | . | . | 33.2*
C[C@@H]1CCCCO[C@H](CN(C)Cc2ccc(C(F)(F)F)cc2)[C@@H](C)CN([C@@H](C)CO)C(=O)c2cc(NC(=O)c3ccccc3)ccc2O1 | 3.2 | . | . | -5.6[16.7 µM] | 9.5
C[C@H]1CCCCO[C@H](CN(C)C(=O)Nc2ccc(C(F)(F)F)cc2)[C@@H](C)CN([C@@H](C)CO)C(=O)c2cc(NC(=O)c3ccncc3)ccc2O1 | 9.2 | . | . | 2.9[16.7 µM] | -1.2
S=C(NC1CC1)N1CCCc2ccccc21 | . | -5.3 | . | . | 53.7*
O=C(C[C@H]1C=C[C@H](NC(=O)c2cccc(F)c2)[C@H](CO)O1)NCc1ccccc1 | 4.9 | . | 4.1 | 5.7[16.7 µM] | -0.8
C[C@@H]1CN([C@@H](C)CO)C(=O)c2cccc(NC(=O)Nc3ccccc3)c2O[C@@H]1CN(C)C(=O)Nc1ccc(C(F)(F)F)cc1 | 10.5 | . | -28.4 | 13.0[16.7 µM] | 38.0*
O=C1c2ccccc2C(=O)N1CC(=O)N1c2ccccc2Sc2ccc(C(F)(F)F)cc21 | 13.1 | 2.6 | 5.6 | -2.8 | 35.5*
CO[C@H]1CN(C)C(=O)c2cc(NC(C)=O)ccc2OC[C@@H](C)N(C(=O)c2ccccc2)C[C@@H]1C | . | . | -3.0 | 0.7[16.7 µM] | 23.8*
COc1ccc(S(=O)(=O)N[C@H]2CC[C@H](CCn3cc(C(C)C)nn3)O[C@H]2CO)cc1 | -3.6 | . | -2.8 | 1.8[16.7 µM] | -3.6
O=C(Nc1ccc2ccccc2c1)[C@@H]1C[C@H]1[C@@H](NP(=O)(c1ccccc1)c1ccccc1)c1ccccc1 | . | -5.7 | 2.3 | . | 40.3*
CCCN(C)C1CN(Cc2cn(Cc3ccc(C)cc3)nn2)S(=O)(=O)C1 (stereo not given) | . | . | . | . | 25.2*
C[C@@H]1CN([C@@H](C)CO)C(=O)c2cc(NC(=O)CCC(F)(F)F)ccc2O[C@@H](C)CCCCO[C@@H]1CN(C)C(=O)Nc1cccc2ccccc12 | 4.0 | . | . | -17.1[16.7 µM] | -13.5
Cc1ccc(NS(=O)(=O)c2cc(C(=O)NCCSC3CCCCC3)ccc2C)cc1 | -2.7 | 2.4 | 19.1 | 121.7* | .
CCC1=C(OC(=O)N(CC)CC)N2C(=O)OC(=NCCc3c[nH]c4ccccc34)[C@]2(C)[C@H]2C1=CC[C@H]1C(=O)NC(=O)[C@H]12 | . | -7.2 | -4.2 | . | 27.2*
COc1ccccc1NS(=O)(=O)c1cc(NC(=O)c2cccc(S(=O)(=O)N(C)C)c2)ccc1N1CCOCC1 | . | -18.5 | -3.3 | 135.1* | -0.6
C=C1CC(C)OC(c2ccccc2OCC(O)CN2CCCCC2)C1 (stereo not given) | -9.4 | -14.9 | 115.4* | -2.2 | .
O=C(O)c1ccccc1C(=O)NCc1c(Cl)cccc1Sc1ccc(Cl)cc1 | -17.0 | 27.1 | 13.6 | . | 26.2*
Cc1cc(=O)[nH]c(SCC2(O)C3CC4CC(C3)CC2C4)n1 (stereo not given) | 14.6 | 1.9 | 113.1* | 61.5 | .
CCOc1ccc2nc(NCCNC(=O)Nc3cccc(C)c3)c(C#N)cc2c1 | 3.2 | -2.7 | -46.0 | -1.7 | .
CCOc1ccc(C2SCC(=O)N2c2c(C)n(C)n(-c3ccccc3)c2=O)cc1 (stereo not given) | 11.6 | -9.5 | 117.4* | -2.3 | .
CCC1=C(OC(=O)N(CC)CC)N2C(=O)OC(=NCCc3c[nH]c4ccccc34)[C@]2(C)[C@H]2C1=CC[C@H]1C(=O)N(CC(=O)OC)C(=O)[C@H]12 | . | -15.7 | 5.6 | 5.4 | .
COC(=O)CCC(=O)OC1(C)C(=O)C=C2C=C(C3CC3)N(CCCCO)C=C2C1=O (stereo not given) | . | 0.8 | 1.8 | . | -9.1
CC(C)C#Cc1ccc([C@H]2[C@H]3CN(C(=O)c4ccc(F)cc4)CCCCN3[C@H]2CO)cc1 | 7.2 | . | -13.9 | 2.7[16.7 µM] | -6.1
COc1ccc(S(=O)(=O)Nc2cccc3c2O[C@@H](CN(C)Cc2ccc(Cl)c(Cl)c2)[C@H](C)CN([C@H](C)CO)C3=O)cc1 | -20.2 | . | . | 17.4[16.7 µM] | .
C[C@@H]1CN([C@H](C)CO)S(=O)(=O)c2ccc(-c3ccc(F)cc3)cc2O[C@@H]1CN(C)C(=O)C1CC1 | -6.2 | . | 5.0 | 9.5[16.7 µM] | .
CCOc1ccccc1OCC(=O)NC1CCSc2ccccc21 (stereo not given) | -12.1 | . | -2.3 | -1.4 | ?
C[C@H](CO)N1C[C@H](C)[C@H](CN(C)C(=O)Nc2ccc3c(c2)OCO3)OCCCC[C@H](C)Oc2ccc(NS(=O)(=O)c3cn(C)cn3)cc2C1=O | 7.3 | . | . | 1.5[16.7 µM] | 4.3
CN(C)C(=O)[C@H]1[C@H](CO)[C@H]2Cn3c(ccc(-c4ccccc4)c3=O)[C@H]2N1C(=O)c1ccccn1 | . | . | 4.7 | . | -1.1
O=C(NCc1ccccc1F)Nc1nnc([C@H]2C[C@H](O)[C@@H](CO)O2)s1 | . | . | 6.3 | . | 3.4
